Source: PubChem BioAssay (NCATS)
Results filed as inconclusive are left out. Unmarked numbers belong to inactive results. Calls follow the shape of the dose curve; as a rule, active = well fitted inhibition curve with a large enough effect; inconclusive = small, poorly fitted or top-dose-only effect; inactive = flat fitted curve, though single readings scatter.
% is scaled to controls: 0 for no effect and ±100 for the full control effect.

Each compound was assayed against Calcium and integrin-binding protein 1 (Homo sapiens) (UniProt Q99828) (assay: Primary qHTS for Identification of Calcium Integrin Binding Protein 1 (CIB1) Competitor (AID 1508620;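 also: GST tagged CIB1 binding a fluorescein labelled alphaIIb integrin peptide tracer; top concentration of the series differs between compounds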)). Details: CIB1-GST / FITC-alphaIIb peptide fluorescence polarization; series mostly up to 114 µM; activity change, negative = inhibition: at the top concentration.
Chain of Calcium and integrin-binding protein 1 (Homo sapiens) (Q99828 whole entry, looked up): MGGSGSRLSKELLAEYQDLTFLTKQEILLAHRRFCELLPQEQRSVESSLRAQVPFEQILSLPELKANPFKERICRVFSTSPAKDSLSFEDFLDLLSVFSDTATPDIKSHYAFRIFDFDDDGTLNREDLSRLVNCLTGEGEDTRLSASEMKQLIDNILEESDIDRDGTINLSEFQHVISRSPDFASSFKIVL
In short: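 Fluorescence polarization competition: CIB1-GST (1 uM final) preincubated with compound 15 min at room temperature, then FITC-labeled alphaIIb peptide (100 nM final) added for another 15 min. Polarization read at Ex 480/Em 540.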
`Cc1ccccc1S(=O)(=O)N1CCc2cc(-c3nc(NC(=O)Cc4ccc5c(c4)OCO5)sc3C)ccc21` was tested, and the “activity change, negative = inhibition” value was 6.34%. `Cc1ccc2nc3sc(C(=O)NC4CCCCC4)cc3cc2c1` was tested, and the “activity change, negative = inhibition” value was 3.64%. `Cc1c(Br)cc(F)c([S+](=O)([O-])N2CCN([S+](=O)([O-])c3ccc4c(c3)OCCO4)CC2)c1F` was tested, and the “activity change, negative = inhibition” value was 5.41%. `CC(=O)Nc1sc2c(c1-c1ccc(OC(F)(F)F)cc1)CCNC2` was tested, and the “activity change, negative = inhibition” value was -1.13%. With `Cc1ccccc1S(=O)(=O)N1CCN(S(=O)(=O)c2ccc3c(c2)OCCO3)CC1` the “activity change, negative = inhibition” value was -3.54%. In the case of `O=C(O)c1ccc(-c2nn3c(=O)cc(N4CCNCC4)nc3s2)cc1`, the “activity change, negative = inhibition” value is reported as -0.465%. `COc1ccc(OC)c(C2=Nn3c(nnc3-c3cccc(OC)c3OC)SC2)c1` was tested, and the “activity change, negative = inhibition” value was -2.66%. In the case of `CCOc1ccc(COc2ccc(-c3nc4ccccc4[nH]3)cc2)cc1`, the “activity change, negative = inhibition” value is reported as -5.15%. `Cn1nnnc1Sc1ncnc2scc(-c3ccc(C#N)cc3)c12` was tested, and the “activity change, negative = inhibition” value was -2.04%. For `Cc1cc(C)n2ncc(C(=O)Nc3ccc4c(c3)OCCO4)c2n1`, the “activity change, negative = inhibition” value was 2.7%. For `C[C@H]1CN(S(=O)(=O)c2c(F)cccc2F)CCN1S(=O)(=O)c1ccc2c(c1)OCCO2`, the “activity change, negative = inhibition” value was -2.01%. In the case of `O=C(Nc1ncc(Cc2ccc(C(F)(F)F)cc2)s1)c1cccc(-c2ccccc2)c1`, the “activity change, negative = inhibition” value is reported as -3.4%. With `COc1ccc(-c2ccc(=O)n(CC(=O)NCCc3ccccc3)n2)cc1` the “activity change, negative = inhibition” value was -4.14%. `Cc1cc(C)n2ncc(C(=O)NCc3ccco3)c2n1` was tested, and the “activity change, negative = inhibition” value was -9.66%. With `CCOC(=O)c1ccc2c(c1)c(C(C)=O)c(C)n2-c1ccc(OC)cc1` the “activity change, negative = inhibition” value was -1.8%. For `NC(=O)C1CCN(c2nc(-c3cccc(F)c3)cs2)CC1`, the “activity change, negative = inhibition” value was 3.29%. `O=C(c1ccccc1)N1CCN(c2nc(-c3ccc(Br)cc3)cs2)CC1` was tested, and the “activity change, negative = inhibition” value was 3.47%. For `O=C(c1cc2sccc2n1Cc1ccccc1)N(CCc1ccc(O)c(O)c1)Cc1ccccc1`, the “activity change, negative = inhibition” value was 4.03%. `Cc1ccc(OCCn2c(CCNC(=O)C3CC3)nc3ccccc32)cc1` was tested, and the “activity change, negative = inhibition” value was 16.1%. For `Cc1cc2c(s1)c1cnn(Cc3ccccc3Cl)c(=O)c1n2C`, the “activity change, negative = inhibition” value was 4.23%. With `CCOc1ccc(CCNC(=O)c2cc3ccccc3n2Cc2cc(C)cc(C)n2)cc1OCC` the “activity change, negative = inhibition” value was 4.03%. `Cc1ccc(NS(=O)(=O)c2ccc3c(c2)CCCC(=O)N3)cc1C` was tested, and the “activity change, negative = inhibition” value was 1.81%. For `O=C(c1ccc2c(c1)ncn2-c1ccc(Cl)cc1)N1CCCCC1`, the “activity change, negative = inhibition” value was -5.06%. With `Cc1ccc(NC(=O)c2cnn3c(C)cc(C)nc23)cc1` the “activity change, negative = inhibition” value was -0.23%. In the case of `COc1ccccc1-c1ccc(=O)n(CC(=O)NCCc2ccccc2)n1`, the “activity change, negative = inhibition” value is reported as 5.07%. For `c1nc(N2CCC(N3CCCC3)CC2)c2cc(-c3ccc4c(c3)OCO4)ccc2n1`, the “activity change, negative = inhibition” value was 4.16%. In the case of `Cc1ccnc(NC(=S)N2CCN(c3ccc(O)cc3)CC2)c1`, the “activity change, negative = inhibition” value is reported as -25.3%. For `NC(=O)C1CCN(c2nc(-c3ccc4c(c3)OCCCO4)cs2)CC1`, the “activity change, negative = inhibition” value was -1.7% [at 384 µM]. In the case of `CN(Cc1ccc(-c2ccc(C#N)cc2)o1)c1ccc(N2CCN(C(=O)OC(C)(C)C)CC2)cc1`, the “activity change, negative = inhibition” value is reported as -8.81%. In the case of `O=C(Cn1nc(-c2ccc(C(F)(F)F)cc2)ccc1=O)NCCc1ccccc1`, the “activity change, negative = inhibition” value is reported as 3.07%. In the case of `CN(C)c1ccc(/C=C/C(=O)Nc2cccc([S+](=O)([O-])Nc3ccccc3F)c2)cc1`, the “activity change, negative = inhibition” value is reported as 9.96%. With `CC(=O)Nc1sc2c(c1Br)CCNC2` the “activity change, negative = inhibition” value was 0.502%. `O=C(c1ccccc1O)N(Cc1ccco1)Cc1ccco1` was tested, and the “activity change, negative = inhibition” value was -6.24%. With `Cc1ccc(-c2nn3c(C)nnc3s2)cc1NCc1ccc(-c2cccc(Cl)c2)o1` the “activity change, negative = inhibition” value was -5.42%. For `CCCCN(C)C(=O)Cn1nc(-c2ccccc2C)ccc1=O`, the “activity change, negative = inhibition” value was 7.38%. With `CCN1CCN(C(=S)c2ccc(O)cc2)CC1` the “activity change, negative = inhibition” value was -2.73%. `COc1ccccc1C(=O)OCC#CCSc1nnc(-c2cccc3ccccc23)o1` was tested, and the “activity change, negative = inhibition” value was 5.37%. With `O=C1CCCC2=C1C(c1ccccc1)N=C(Nc1nc3ccccc3o1)N2` (stereo not given) the “activity change, negative = inhibition” value was -20%. In the case of `Cc1ccc(Cl)cc1NS(=O)(=O)c1cc2c(cc1F)NC(=O)CC2`, the “activity change, negative = inhibition” value is reported as -1.29%. With `COc1cccc(CNc2ccc([S+](=O)([O-])Nc3ccccc3)cc2)c1Cl` the “activity change, negative = inhibition” value was 6.76%.
